The text below walks through data of PubChem BioAssay (NCI).

SMILES strings stand for the structures. Compounds without any hit were thinned out: in the full panel of roughly 83,000, 20% have a hit.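 Interpretation: 100, growth as untreated; towards 0, rising growth inhibition; 0, no net growth; 0 to -100, cell death. Compounds scoring below 10 were considered active.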 Activity calls are given as the source filed them.

The assay relates to HS 578T breast. Description: NCI-60 one-dose screen, 48 h (100 = growth as untreated, 0 = no growth, -100 = all killed). As to conditions: 10 µM unless noted. On the procedure: Growth inhibition of the HS 578T human tumor cell line is measured as a screen for anti-cancer activity. Cells are grown in 96 well plates and exposed to the test compound for 48 hours. Compounds are tested at a single concentration, which is 10^-5 M for most compounds. The reported endpoint is percent growth (GI% or GIPRCNT), where numbers from 0 - 100% represent growth inhibition, and numbers from -100% - 0 represent cell death. For example, a value of 40 represents 60% growth inhibition. A value of 0 means no net growth occurred over the course of the experiment. A value of -40 indicates 40% of cells at the beginning of the experiment died by the end of the experiment. A value of -100 means all cells are dead at the end of the experiment.
NCI-60 Human Tumor Cell Lines Screen was performed using the standard one-dose NCI protocol, which is described in more detail at https://dtp.cancer.gov/discovery_development/nci-60/default.htm.
Compounds with GIPRCNT values below 10 were considered active. Activity score was based on GIPRCNT using the following formula: […]
Score is 0 for GIPRCNT values of 100 or above, 50 for GIPRCNT values of 0, and 100 for GIPRCNT values of -100.
With `COc1ccc2c(c1)sc1nc(-c3ccc(N(C)C)cc3)cn12`, the growth is 122% (inactive).
The value for `O=C(Nc1nc(-c2ccc(Cl)cc2)cs1)c1cc(-c2ccc(Br)cc2)nc2ccc(Cl)cc12` was 49.4% (inactive); that for `CC(C)Sc1nc(Cl)c(C#N)c(-c2ccc(F)cc2)n1` was 106% (inactive).
On to `COc1cnc2c(c1)C(=O)c1c-2n(CCCN2CCNCC2)c(=O)c2cc(F)ccc12`, for which the growth is 38.6% (inactive).
The value for `Cc1[nH]ccc2cc3nc4ccccc4c3cc12` was 55.3% (inactive).
The same measure for `Nc1nc(SCc2cccnc2)c2ncn(C3OC(CO)C(O)C3O)c2n1` (stereo not given): 109% (inactive); for `C[C@H]1C(=O)N2c3ccccc3[C@@]3(O)C[C@@H](n4cnc5ccccc5c4=O)C(=O)N1[C@@H]23`: 32.9% (inactive).
The value for `NS(=O)(=O)c1ccc(-n2ncc3c(NC4CCCCC4)ncnc32)cc1` was 98.8% (inactive).
Regarding `COc1ccc(-c2cnc(SCC(=O)Nc3ccc(-c4nc5ccccc5s4)cc3)n2-c2ccc(OC)cc2)cc1`, the growth is 105% (inactive).
Take `CCOC(=O)/C=C1/SC(=Nc2ccc(C#N)cc2)N(Cc2ccco2)C1=O`: the growth was 65.4% (inactive).
The value for `Cc1csc(C#Cc2cncc(O)c2)n1` was 132% (inactive).
For the molecule `O=C1/C(=C/c2ccc(F)cc2)Cc2ccccc21`, the growth is 109% (inactive).
Consider `NS(=O)(=O)c1ccc(N2CC(c3nc4ccccc4[nH]3)CC2=O)cc1` (stereo not given), for which the growth is 98.2% (inactive).
The same measure for `O=C(Nc1ccc2c(c1)C(=O)c1ccccc1-2)c1ccccc1`: 90.6% (inactive).
The same measure for `COC(=O)c1cc2oc(/C=N\NC(=O)c3cc4oc(C)c(C)c4[nH]3)cc2[nH]1`: 108% (inactive); for `Oc1ccc(/C=N/Nc2nc3ccccc3s2)c(O)c1`: 49.2% (inactive).
The value for `O=C(O)CCC(=O)OC[C@@H](NC(=O)C(Cl)Cl)[C@H](O)c1ccc([N+](=O)[O-])cc1` was 111% (inactive).
As to `O=C1C=CC(=O)N1c1ccccn1`, the growth is 97.4% (inactive).
The same measure for `COCCCNS(=O)(=O)c1ncnc2nc[nH]c12`: 104% (inactive); for `NC(=O)NS(=O)(=O)c1ccc(N2N=C(C(F)(F)F)CC2c2cc(C(F)(F)F)cc(C(F)(F)F)c2)cc1` (stereo not given): 66.5% (inactive); for `O[N+]1=CC=CCC1=S.On1ccccc1=S.[Zn]`: 7.55% (active).
In the case of `CC[N+](CCCCCCCCCC[N+](CC)(c1ccccn1)c1ccccn1)(c1ccccn1)c1ccccn1`, the growth was 28.5% (inactive).
As to `C[C@H](C(=O)N[C@@H](Cc1ccc(-c2ccccc2)cc1)C(=O)NC1CC(C)(C)N(C)C(C)(C)C1)c1ccc(-c2ccccc2)c(F)c1`, the growth is -35.1% (active).
The value for `CC(=O)OC1Oc2cc(C)c(C)cc2-c2oc(=O)c(-c3ccccc3)cc21` (stereo not given) was -19.5% (active).
The value for `Nc1nc(Nc2ccccc2SSc2ccccc2Nc2nc(N)nc(C(Cl)(Cl)Cl)n2)nc(C(Cl)(Cl)Cl)n1` was 73.4% (inactive).
The same measure for `COc1ccc(CNC(=O)c2c(C)n([O-])c3cc(F)c(F)cc3[n+]2=O)cc1`: 97.3% (inactive).
In the case of `CCCCCCCC[Si](OCC)(OCC)OCC`, the growth was 109% (inactive).
Take `CCC(=O)Nc1cc2c(cc1Cl)-c1ccccc1C2`: the growth was 111% (inactive).
The same measure for `CCOC(=O)OCC(=O)[C@@]1(O)CC[C@H]2[C@@H]3CCC4=CC(=O)CC[C@]4(C)[C@H]3[C@@H](O)C[C@@]21C`: 123% (inactive).
The value for `COC(=O)[C@H](CCCCNC(=O)OCc1ccccc1)NC(=O)[C@@H](NC(=O)Nc1cc(C(F)(F)F)cc(C(F)(F)F)c1)C(C)C` was -1.7% [100 µM] (active).
On to `COc1cc(/C(Cl)=C/C=C/C(=O)c2c(C)[n+]([O-])c3ccc(Cl)cc3[n+]2[O-])cc(OC)c1OC`, for which the growth was 17.4% (inactive).
The same measure for `COc1cc(/C=C/c2cc(/C=C/c3ccc(O)c(OC)c3)n(C(=O)Cc3ccccc3)n2)ccc1O`: 9.84% (active); for `O=C(NCCNC(=O)Oc1cccc2ccccc12)Oc1cccc2ccccc12`: 104% (inactive); for `Cc1ccc(C(NC(=O)c2ccccc2)c2ccc3cccnc3c2O)cc1` (stereo not given): 69.5% (inactive).
Take `Cc1ccc2nc(SCC(=O)Nc3ccc(-c4nc5ccccc5s4)c(Cl)c3)[nH]c2c1`: the growth is 110% (inactive).
For `Cn1c(=O)c2[nH]c(=S)n(Cc3ccccc3)c2n(C)c1=O`, the growth is 101% (inactive).
As for `O=C1/C(=C/c2ccccc2O)C(=S)SN1Cc1ccco1`, the growth is 104% (inactive).
With `CCCCOP(=O)(OCCCC)C(C(=O)OCC)C(CC(=O)OCC)C(=O)OCC` (stereo not given), the growth is 108% (inactive).
Regarding `Cc1ccc(/C=C(/C#N)n2nnc3ncccc32)cc1`, the growth is 0.782% (active).
The value for `O=C1Nc2ccc(Cl)cc2[C@@](C#CC2CC2)(C(F)(F)F)O1` was 99.2% (inactive).
